Only a sample is shown.
aSyn UTR act – Activators via SNCA 5'UTR binding, MLPCN; alpha-synuclein 5'UTR reporter, activators screen; activity score, % (tested at 7.5 µM), hits read low; 300,000 tested, 7.1% active; AID 1814, 2009; in the data active = activity score below about -60%
Hits are given with their value; – = inactive.

SMILES	aSyn UTR act
CC(=O)Nc1cccc(C(=O)OCC(=O)c2ccccc2Cl)c1	-99
CC(C)(C)c1ccc(Cn2cnc(-c3ccc([N+](=O)[O-])cc3)c2)cc1	-119
Cc1ccc(S(=O)(=O)Nc2cccc(C(=O)NCc3cccnc3)c2)cc1F	-73
COc1ccccc1CNC(=O)CSc1ccsc1[N+](=O)[O-]	-114
CN1C(=C2C(=O)OC(C)(C)OC2=O)Sc2ccccc21	-79
C=CCn1c(=O)c(C(=O)Nc2ccccc2S(N)(=O)=O)c(O)c2ccccc21	-156.1
c1ccc(CN2CCC(Nc3nc(-c4ccccc4)nc4ccccc34)CC2)cc1	–
Cc1nnc(SCC(=O)c2cc(C)n(C3CC3)c2C)s1	-146
CC(Sc1ccccn1)C(=O)Nc1ccccc1 (centres undefined)	-208
O/N=C/c1ccccc1OCc1ccc(Cl)cc1	-98
Cc1cc(C)c2c(c1)/C(=N\N=c1\sc3ccccc3n1C)C(=O)N2	-107
Cc1cc(C(=O)COC(=O)c2ccc(N)c([N+](=O)[O-])c2)c(C)n1Cc1ccc2c(c1)OCO2	-164
O=C(NNc1c2ccccc2nc2ccccc12)c1ccc(O)cc1O	-78.6
Cc1nn(-c2ccccc2)c(/N=C/c2ccccc2O)c1-c1ccccc1	-176
Cc1cccc(-n2ncc3c(N4CC(C)CC(C)C4)ncnc32)c1 (centres undefined)	-109
O=C(CCCc1ccccc1)Nc1ccccc1[N+](=O)[O-]	-111.8
O=C(Nc1nnc(-c2ccc(Cl)cc2)o1)C1CCCCC1	-80.1
Clc1ccc(-c2nnc(NC3=NCCCCC3)o2)cc1	–
OC1c2cc(Br)ccc2N=C2CCCN21 (centres undefined)	-87.6
COc1ccc(NC(=O)Nc2ccc([N+](=O)[O-])cc2)cn1	-102
CC(O)CNc1ncnc2cc(-c3ccc(F)cc3)sc12 (centres undefined)	-61.9
O=C(N/N=C\c1ccc(Oc2ccccc2)cc1)c1csnn1	-95.9
O=C(N/N=C/c1ccccn1)NC12CC3CC(CC(C3)C1)C2	-105.1
Clc1ccc(-c2nc(NCCN3CCOCC3)c3ccccc3n2)cc1	-90
CCN(CC)c1ccc(NC(=O)c2ccc(Br)o2)cc1	-150.7
SMILES	aSyn UTR act
O=C(/C=C/c1cccc(Cl)c1)NCCc1ccccc1	-67.5
FC(F)Sc1ccc(NC(=S)NCc2ccccc2)cc1	-70.3
COC(=O)c1c(-c2cccnc2)csc1NC(=O)c1ccc2c(c1)OCO2	-76.5
CC1CCN(C(=O)c2ccc3c(Cl)c4c(nc3c2)CCCC4)CC1	-71
CCCCCOC(=O)NCC(O)c1ccccc1 (centres undefined)	-128
O=c1c2ccccc2nc(-c2ccccc2)n1Cc1ccccc1	-93
CN(C)S(=O)(=O)c1ccc(NC(=O)c2cc3ccccc3o2)cc1	-110.3
Cn1c(N)c(C(C[N+](=O)[O-])c2c(F)cccc2Cl)c(=O)n(C)c1=O (centres undefined)	-65.6
CCOC(=O)c1c(C)[nH]c(C(=O)OCc2ccccc2F)c1C	-110.3
O=C(NCC1CCCO1)c1ccc(COc2ccccc2)cc1 (centres undefined)	-77.7
O=[N+]([O-])c1ccc(-c2cn(-c3ccccc3)c(=S)[nH]2)cc1	-101
COc1ccc(NC(=O)/C(Cl)=C(/Cl)S(=O)Cc2ccccc2)cn1 (centres undefined)	–
CCOC(=O)c1sc(=NC(=O)c2cccc(Br)c2)n(C)c1C	-188
CCN(CC)CCn1c(=N)n(CCOc2ccccc2)c2ccccc21	-93
Cc1nc(-c2ccccn2)sc1C(=O)Nc1ccc(F)cc1F	-127
Cc1sc(N/N=C/c2cccs2)nc1-c1ccccc1	-211
Cn1c(-c2ccc3c(c2)OCO3)cnc1NCc1ccccc1	-104
CCNC(=O)c1ccc(CSc2nc3ccccc3s2)cc1	-65
Cc1ccc(/C=N/N2CCN(c3ccccc3)CC2)cc1	-100
CCOCCOC(=O)c1[nH]c2c(c1C)C(=O)CC(c1cccs1)C2 (centres undefined)	–
C=CCNC(=O)c1cc(-c2ccc(Br)cc2)on1	-101
COc1ccc(-c2oc3ccc(N4CCOCC4)cc3c2C#CCO)cc1	-92
CCOC(=O)/C(C#N)=C/N=c1ccc(C)cn1C	-88.0
O=C(Nc1c2c(nn1-c1ccc(F)cc1)CS(=O)(=O)C2)C1CCCC1	-62
CC(C)c1ccc(S(=O)(=O)c2cc3cc(Br)ccc3oc2=O)cc1	-63
SMILES	aSyn UTR act
C/C(=N\Nc1cccc([N+](=O)[O-])c1)c1ccccc1O	-166
CC(=O)Nc1cccc(C(=O)OCC(=O)N2CCC(c3ccccc3)=N2)c1	-89
O=C(CNC(=O)c1cccs1)c1ccc(Cl)cc1	-89
O=C(Nc1ccc(NC(=O)c2ccco2)cc1)c1ccc2c(c1)OCCO2	–
Cc1ccc(C)c(C2NC(=O)c3ccccc3N2)c1 (centres undefined)	-70
Cc1c(Cl)cccc1N/C(SCC(=O)N1CCCCCC1)=C(/C#N)c1nc2ccccc2s1	-66
Cc1cc(=O)[nH]c(N/N=C/c2cc(C)n(CC(F)(F)F)c2C)n1	-89.3
N#Cc1c(N)nc2c(c1N)CC(=O)N2c1ccc(Cl)cc1	-132.2
CC(=O)N(C1=C(Cl)C(=O)c2ccccc2C1=O)C1CCCCC1	–
N/C(=N\OC(=O)c1ccc(Br)o1)c1cccnc1	-143
Cc1ccc(NC(=O)C2C3/C=C\CCCCC32)cc1C (centres undefined)	-115
c1ccc(-c2nc3ccccc3s2)nc1	-87
CC(=O)NC(CSC(CC(=O)c1ccco1)c1ccc(C)cc1)C(=O)O (centres undefined)	-90
NC(=O)c1ccsc1NC(=O)c1cccs1	-164
CCOC(=O)c1ccc(NC(=O)Nc2ccc(F)cc2)cc1	-106
COc1ccc2nc(/C=N/NC(=O)CCCCCNC(=O)OC(C)(C)C)ccc2c1	-70
CC(=O)c1cccc(NC(=O)N2CCCc3ccccc32)c1	-131
CCCc1cc(=O)n2[nH]c(-c3ccc(Cl)cc3)cc2n1	-141
CCOc1ccc2c(c1)c(N=O)c(O)n2C	-64.9
O=C(Nc1ccc(F)cc1)Nc1ccc2c(c1)CCC2	-120
O=c1c2ccccc2nnn1CSc1nc2ccccc2[nH]1	-173
Cc1ccc(OCCn2c(=O)n(C)c3ccccc32)cc1	-123
CCCCNc1cnn(-c2ccccc2)c(=O)c1Cl	-74
COc1ccc(-c2ccc(-c3nnn(CC(=O)N4CCOCC4)n3)cc2)cc1	-166.1
C/C(=N\NC(=O)c1c([N+](=O)[O-])c(C)nn1C)c1ccc(NC(=O)c2ccc(C)o2)cc1	-104
SMILES	aSyn UTR act
O=[N+]([O-])c1ccc(Cc2nnc(-c3ccccc3Cl)o2)cc1	-172
COc1ccc(C(=O)Nc2ccc(Cl)cn2)cc1Cl	-182
COc1cnn(-c2ccc(C)cc2)c(=O)c1SCc1ccccc1	-76.8
COc1ccccc1-c1nnc(SCC(=O)OC(C)C)o1	-83
C/C(=N\NC(=O)c1cc(C)[nH]n1)c1ccc(-c2ccccc2)cc1	-78
COc1ccccc1C(=O)Nc1cc2ccccc2oc1=O	-172
COc1ccc(C(=O)Nc2ccc3cn[nH]c3c2)c(OC)c1	-99
CCOC(=O)N1CCN(C(=O)CSCC(=O)Nc2nc(-c3ccc(OC)cc3)cs2)CC1	-97
Cn1nccc1C(=O)Nc1sc2c(c1C(N)=O)CCCC2	-126.4
C/C(=N\Nc1nccnc1Cl)c1ccc(F)cc1	-104
CCOc1ccccc1NC(=O)Nc1ccc2c(c1)OCO2	-85

Compound activity deposited in PubChem by Broad Institute.
